# SARS 3CLpro inh: SARS-CoV 3CLpro protease inhibition. P0C6X7. recombinant SARS-CoV 3CLpro, quenched FRET peptide cleavage. inhibition, % at 6 µM. hit rate 0.14% among 290,000. AID 1706; in the data active = inhibition above about 12%
# BJeLR lethal: BJeLR cell viability loss | inhibition, % (concentration not given with the values) | AID 1554 | hit rate 0.17% among 300,000 | BJeLR (HRASV12) viability, CellTiter-Glo ATP luminescence, 48 h; in the data active = inhibition above about 50%
# SSB-PriA inh: K. pneumoniae PriA-SSBct interaction inhibition; AlphaScreen SSBct-PriA binding, biotinylated peptide; inhibition, % at 33 µM; hit rate 0.6% among 430,000; in the data active = inhibition mostly above about 37%, no sharp cut-off; inactive = mostly below about 20%;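 also: plate controls were negative control peptide for no effect and reference peptide for full effect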
# * hit, by the source's call; i = inactive; / = not tested or not shown; + = active, no number; ! = not confirmed by another sample. Rows were chosen to be rich in hits. Some 0.78% of all compounds tested hit in one or more screens of this group.
SMILES,SARS 3CLpro inh,BJeLR lethal,SSB-PriA inh
CCS(=O)(=O)c1cccc(C(=O)Nc2nc3c(C)c(Cl)ccc3s2)c1,/,/,-2
CS(=O)(=O)N1N=C(c2ccccc2)CC1c1ccc2nccnc2c1 (stereo unspecified),3,3,-7
CCCN1CCCc2cc(CCNS(=O)(=O)CC)ccc21,/,/,46*
O=C(CC12CC3CC(CC(C3)C1)C2)Nc1nc(-c2ccccn2)cs1,/,/,43
CN(C)S(=O)(=O)Nc1cccc(O)c1,/,/,-5
Cc1ccc(/C=C2\C(=O)N(c3nc(-c4ccc(Cl)cc4)cs3)N=C2c2ccccc2)o1,/,/,-3
CCOc1ccc2nc(NC(=O)c3ccoc3C)sc2c1,8,81*,0
O=[N+]([O-])c1ccccc1NC(=S)NN=Cc1ccc(O)c(O)c1,/,/,42*
Cc1sc2nc(SCC(=O)Nc3c(C)n(C)n(-c4ccccc4)c3=O)n(C)c(=O)c2c1C,-2,5,-15
O=C(Nc1nc2ccccc2s1)C1CN(C(=O)c2c[nH]c3ccccc23)C1,/,/,1
O=C(NN=C1CCCCc2ccccc21)c1ccccn1,/,/,3
c1ccc(-c2nnc3sc(-c4ccco4)nn23)nc1,/,/,25
CC1C(=O)OC(c2ccc(Cl)cc2)C(C)(C)C1=O (stereo unspecified),-4,-2,21
Cc1cc(C(=O)N(Cc2ccccn2)c2nc3c(C)ccc(C)c3s2)on1,/,/,-4
CC(=NNC(N)=O)c1ccccc1Cl,/,/,-6
CN1C=CC=C/C1=C(/C#N)c1nc(-c2ccc(Cl)cc2)cs1,/,/,134*
Nc1c(C(=O)NCc2ccccc2)nnn1Cc1ccccc1,0,0,98*
CC1CN(c2ccc([N+](=O)[O-])c3cccnc23)CC(C)N1 (stereo unspecified),-2,7,38*
Cc1ccc(S(=O)(=O)Nc2ccc(S(=O)(=O)N3CCOCC3)cc2)cc1[N+](=O)[O-],0,-11,-8
O=C(O)Cn1ccc(=O)c2cccc(F)c21,/,/,-8
CC(C)Oc1ccc(C(=O)Nc2cnc3ccnn3c2)cc1,/,/,-8
Cc1cc(NS(=O)(=O)c2ccc(NC(=O)COc3cccc4c3OC(C)(C)C4)cc2)nc(C)n1,/,/,5
O=C(NCc1cccs1)C1(c2ccccc2)CCOCC1,/,/,-18
O=[N+]([O-])c1ccc(C[n+]2cccc3ccccc32)cc1,-2,3,4
COc1ccc2[nH]c(=O)c(CN(CCO)S(=O)(=O)c3c(C)ccc4nsnc34)cc2c1,3,-2,0
SMILES,SARS 3CLpro inh,BJeLR lethal,SSB-PriA inh
O=C1C(=O)c2ccccc2-c2ccccc21,4,100*,14
O=C1/C(=C/c2ccncc2)CC/C1=C\c1ccncc1,/,/,14
Nc1nc(-c2ccccn2)nc2sccc12,/,/,126*
C/C=C/c1ccc(OC[C@@H](O)CN2CCN(c3cccc(C(F)(F)F)c3)CC2)c(OC)c1,/,/,11
Cc1cc(=O)oc2cc(OC(=O)c3ccccc3)ccc12,5,3,-3
CC(CCc1ccccc1)NC(=O)CCc1csc(NC(=O)NC2CCCCC2)n1 (stereo unspecified),/,/,-8
O=C(Nc1nnc(-c2ccc3c(c2)OCCO3)o1)c1cccc(NS(=O)(=O)c2ccc(F)cc2)c1,/,/,32*
CC(=O)NC(c1cccs1)c1cc(F)c2cccnc2c1O (stereo unspecified),/,/,6
O=[N+]([O-])c1ccc(N2CCNCC2)cc1N1CCCC1,/,/,62*
O=C(NCc1nnc(SCc2ccccn2)o1)c1ccccc1,/,/,1
O=C(CCc1nc2sc3c(c2c(=O)[nH]1)CCCCC3)N1CCN(Cc2ccccc2)CC1,/,/,-10
CCN(CC)c1ccc(C=NNC(=O)c2cccc(S(=O)(=O)N3CCOCC3)c2)c(O)c1,/,/,-12
Oc1ccc(/C=N/Nc2nccnc2Cl)c(O)c1,1,68*,/
CC1=CC(C)(C)N2C(=O)C(=Nc3ccc(O)cc3)c3cccc1c32,6,1,40*
NC(=S)N/N=C(\c1ccccc1)c1ccccn1,/,/,+
Nc1nc(C2CC(=O)OC23CCCCC3)cs1 (stereo unspecified),1,8,-14
COc1ccc(NC(=O)CSc2nnc(-c3ccccn3)n2N)cc1,7,10,59*
Nc1cc(N2CCCC2)ccc1[N+](=O)[O-],-6,-14,0
Cc1ccc(N2CCN(C(=O)Nc3ccc(F)c(Cl)c3)CC2)nn1,/,/,1
Brc1ccc2c(c1)cc(-c1nc3ccccc3[nH]1)c1nc3ccccc3n12,/,/,6
CNc1nc(-c2ccccn2)cs1,/,/,118*
Cc1ccccc1C=Nn1c(-c2ccccn2)n[nH]c1=S,/,/,59*
Cc1nn(-c2ccccc2)c(Cl)c1C=NNc1ccc(S(=O)(=O)Nc2ccccc2C(=O)O)cc1[N+](=O)[O-],/,/,45*
Cn1ccnc1SCC1CCN(C(=O)Nc2ccc3c(c2)OCO3)CC1,/,/,-4
COc1ccc(/C=C2\CN(Cc3ccccc3)C/C(=C\c3ccc(OC)c(O)c3)C2=O)cc1O,-5,69*,-3
SMILES,SARS 3CLpro inh,BJeLR lethal,SSB-PriA inh
O=C(c1cc2cc(F)ccc2s1)N1C2CCC1CC(S(=O)(=O)c1ccccc1)C2 (stereo unspecified),/,/,77*
CC1CCN(c2cc(N3CCOCC3)c([N+](=O)[O-])cc2F)CC1,4,5,5
Cc1cc2oc(C(=O)N(Cc3ccc(N(C)C)cc3)CC3CCCO3)c(C)c2cc1C (stereo unspecified),5,5,50*
COc1ccc(NC(=O)COc2ccccc2C)cc1S(=O)(=O)N1CCCCC1,/,3,-2
CCS(=O)(=O)N1CCc2nc(-c3ccccc3)sc2C1,3,0,91*
COc1ccccc1N=Nc1nc(-c2ccccc2)c(-c2ccccc2)[nH]1,-2,-3,79
Cc1cccc(-c2nc(C#N)c(N3CCCCC3)o2)c1,2,-2,-1
N#Cc1nc(Cc2ccccc2)oc1N1CCCC1,0,3,-2
CNS(=O)(=O)c1ccc(NC(=O)Cc2cccs2)cc1,/,/,45*!
Cc1cnc(NC(=O)c2cc(N3CCCC3)ncn2)s1,/,/,8
O=C(NCC(c1ccsc1)N1CCc2ccccc2C1)c1ccc(C(F)(F)F)cc1 (stereo unspecified),/,/,-2
CCN(CC)c1ccc(/C=N/Nc2nc(C)cc(=O)[nH]2)c(O)c1,-6,67*,/
CCOc1ccc(-c2nc(C#N)c(N3CCCCCC3)o2)cc1,3,1,93*
CCCCCn1c(NS(=O)(=O)c2ccc(C)cc2)c(S(=O)(=O)c2ccccc2)c2nc3ccccc3nc21,/,/,52
COCCN(Cc1ccsc1)C(=O)c1ccc2nsnc2c1,/,/,-14
O=C(Cc1csc(Nc2ccccc2)n1)N1CCCC1,/,/,1
Cc1ccc(C2C3=C(CC(C)(C)CC3=O)NC3=C2C(=O)c2ccccc23)cc1 (stereo unspecified),1,0,51*
COC1=C(Nc2ccc(C)cc2)C(=O)c2ccccc2C1=O,1,-9,90*
COc1ccc(-n2c(C)nc3ccc(NS(=O)(=O)c4ccccc4[N+](=O)[O-])cc3c2=O)cc1,/,/,-8
O=C(c1ccccc1Br)N1CC(Oc2nccs2)C1,/,/,-7
COc1cccc(-c2ccc(=O)n(CCCC(=O)NCCc3ccccc3)n2)c1,/,/,-4
O=C(Cn1nnc2ccccc21)NN=Cc1cccs1,/,/,-8
Nc1ccc(-c2ccccc2)cc1,/,/,-7
COc1ccc2oc(C(=O)Nc3ccc(NC(C)=O)cc3)cc(=O)c2c1,/,/,5
Cc1cccc(N2CCN(C(=O)CCn3c(=O)[nH]c4ccccc4c3=O)CC2)c1C,2,-10,-5
